Sa helicase inh: S. aureus DNA helicase inhibition; purified S. aureus helicase, fluorescence unwinding assay; 120,000 tested, 0.05% active; inhibition, % (concentration not given with the values); in the data active = inhibition above about 25%, passing the limit was not always enough;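 also: 0% = mean of negative control wells and 100% = mean of positive control wells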
Sa growth inh: inhibitors of Staphylococcus aureus growth at 42 °C; 170,000 tested, 0.53% active; AID 720641; S. aureus RN4220 growth, OD600, 20 h; active compounds read low; relative growth, % (concentration not given with the values);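 active = relative growth at most 50% at the other temperature and 20+ points below 30 °C, or under 10% at both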
An asterisk follows results filed as active; · = no result shown; ! = not active in a repeat. Many of the other results were omitted from the sample, so hits are more common in it than they were.

SMILES	Sa helicase inh	Sa growth inh
O=C(CCN1CCOCC1)c1ccc(Br)cc1	5	-0.4*
c1ccc(Nc2nc3ccccc3[nH]2)nc1	6	0.9*
COc1cc(C(=O)N2CCn3c(C)ccc3C2C)cc(OC)c1OC (stereo not given)	-3	87
CC1(C)Cc2cccc(OCCNC(=O)c3cnccn3)c2O1	-7	78
O=C1NCCCC1c1n[nH]c(=S)n1-c1ccccc1Cl (stereo not given)	·	89
Ic1ccc(OCCCCn2ccnc2)cc1	10	1.3*
CCOCC(=O)OCc1cc(=O)oc2cc(C)c(Cl)cc12	-5	81
CCOC(=O)CC(=N)N	63*	84
COC(=O)c1cscc1OC(=O)c1ccc(C(F)(F)F)cc1	·	21*
N#C/C(=C/c1ccc(Br)o1)c1ccc(C(=O)O)cc1	1	124
Cc1cc(O)c(Cc2cc(Cl)c3cccnc3c2O)c(=O)o1	17	4.0*
O=C(Cc1ccccc1F)N1CCC(c2nc3c(nnn3Cc3ccc(F)cc3)c(=O)[nH]2)CC1	·	68
CC[C@H]1OC(=O)C[C@@H](O)[C@H](C)[C@@H](O[C@@H]2O[C@H](C)[C@@H](O[C@H]3C[C@@](C)(O)[C@@H](O)[C@H](C)O3)[C@H](N(C)C)[C@H]2O)[C@@H](CC=O)C[C@@H](C)C(=O)/C=C/C(C)=C/[C@@H]1CO[C@@H]1O[C@H](C)[C@@H](O)[C@@H](OC)[C@H]1OC	·	-0.2*
CCc1cc(-c2[nH]ncc2-c2ccc(Br)cc2)c(O)cc1O	-17	·
CCc1nnc(NC(=O)c2ccc(S(=O)(=O)N3CCCC3)cc2)o1	5	111
COc1cc(C2=NOC(=O)/C2=C\c2ccc(Cl)cc2Cl)cc(OC)c1OC	-66	89
Nc1c2c(nn1Cc1ccccc1)CCCn1c-2nc2ccccc2c1=O	1	89
O=C(CSc1nnc(-c2ccco2)n1Cc1ccccc1)OCC(=O)c1c[nH]c2ccccc12	9	109
O=c1c2c(nc3cc(-c4ccccc4)[nH]n13)CCC2	-3	100
Cn1c2ccc(F)cc2c2nc3n(c(=O)c21)CCS3	-3	96
FC(F)(F)c1cnc(NNC(=S)NCC2CCCO2)c(Cl)c1 (stereo not given)	3	102
CCCCS(=O)(=O)c1oc(-c2ccc(F)cc2)nc1S(=O)(=O)c1ccc(C)cc1	·	4.8*
O=C(N=C1N=C2N=CC=CN2Cc2ccccc21)C1CCCCC1	12	102
CC(Oc1ccccc1)C(=O)N(Cc1nc(-c2ccccc2)no1)C(C)(C)C (stereo not given)	-28	79
Cc1ccc2c(c1)N(CCO)/C(=C/c1sc3ccccc3[n+]1C)S2	19	-1.4*
SMILES	Sa helicase inh	Sa growth inh
O=C(CN1CCN(c2ccccc2)CC1)NCc1ccccc1	15	81
CCCN=c1cc(-c2ccccc2)oc2ccc(C)cc12	65*	109
COc1ccc(N2C(=O)Nc3ccccc3C2(O)C(=O)NCCN2CCN(c3ccccc3)CC2)c(OC)c1 (stereo not given)	8	94
COc1ccc(CNc2cc(C)nc3ccc(OC)cc23)cc1	-11	75
CO[C@@]12[C@@H]3NC3CN1C1=C(C(=O)C(N)=C(C)C1=O)[C@@H]2COC(N)=O (stereo not given in full)	·	0.2*
Cc1ccc(-c2ccc(=O)n(CC(=O)N3CC(C)CC(C)C3)n2)cc1 (stereo not given)	6	102
Cc1cc(F)c(F)cc1C(=O)N1CCN(C)CC1	7	108
N#C/C(=C(/O)COc1ccccc1)c1nc2ccccc2s1	12	81
Cc1cc(C)nc(NNc2ccccc2)n1	-12	80
CCOc1ccc(NC23SCC(=O)C2CCc2ccccc23)cc1 (stereo not given)	·	2.0*
COc1ccc(N2CCN(CCNC(=O)c3nnc(-c4ccc5c(c4)OCO5)o3)CC2)cc1	-7	93
NC(=O)Cn1cc(F)c(=O)[nH]c1=O	15	90
CC(C)c1ccc(NC(=S)Nc2cccc(C(F)(F)F)c2)cc1	·	-2.1*
Cn1c(=N)n(CC(=O)c2ccc(-c3ccccc3)cc2)c2ccccc21	8	117
CO/N=C(/C(=O)NC1C(=O)N2C(C(=O)O)=C(COC(N)=O)CSC12)c1ccco1 (stereo not given)	·	-1.0*
CCC(C)S(=O)(=O)c1oc(-c2ccc(F)cc2)nc1S(=O)(=O)c1ccc(C)cc1 (stereo not given)	28	80
NC(=O)c1ccc(NC(=O)COC(=O)c2ccc(-n3cnnn3)cc2)cc1	-13	90
Cc1ccc(Cc2c[nH]c(=S)s2)cc1	9	23*
Cc1cc(C(=O)Nc2ccc(Cl)cc2)c2c(C)nn(-c3ccccc3)c2n1	·	105
O=C(CCc1nc2ccccc2c(=O)[nH]1)N(Cc1nnc(-c2ccccc2Cl)o1)C1CC1	-11	113
CCCN(CCC)Cn1nc(-c2ccc3c(c2)OCO3)oc1=S	12	39*
N=C1/C(=C2\Nc3ccccc3S2)CC(=O)N1CCc1ccccc1	-13	1.4*
CO[C@H](C(=O)[C@@H](O)[C@@H](C)O)[C@@H]1Cc2cc3cc(O[C@H]4C[C@@H](O[C@H]5C[C@@H](O)[C@H](O)[C@@H](C)O5)[C@@H](O)[C@@H](C)O4)c(C)c(O)c3c(O)c2C(=O)[C@H]1O[C@H]1C[C@@H](O[C@H]2C[C@@H](O[C@H]3C[C@](C)(O)[C@H](O)[C@@H](C)O3)[C@H](O)[C@@H](C)O2)[C@H](O)[C@@H](C)O1	·	-0.2*
O=c1c2ccccc2c2nc3c(=O)c4ccccc4c3nc12	10	97
COC(=O)CC(C1=C(O)CCCC1=O)C1=C(O)CCCC1=O	3	86
SMILES	Sa helicase inh	Sa growth inh
N#Cc1cc(-c2ccc(Cl)cc2)no1	7	103
O=S(=O)(c1ccc2ccccc2c1)N1CCN(Cn2[nH]c(-c3cccs3)nc2=S)CC1	21	42
CCn1c(O)c(C2=c3cc(Cl)ccc3=NC2=O)c2ccccc21	-13	93
Oc1ccccc1/C=N/[n+]1ccccc1	-1	86
N#Cc1ccc2c(c1)nc1c3ccc4c5c(ccc(c(=O)n21)c53)C(=O)NC4=O	5	0.9*
Cc1cc(Nc2ccc(F)cc2)nc(-n2nc(C)cc2C)n1	·	2.5*
COc1cc2c(cc1OC)C(=O)C(CC1CCN(Cc3ccccc3)CC1)C2 (stereo not given)	·	46*!
CC[C@@H]1OC(=O)C[C@@H](O)[C@H](C)[C@@H](O[C@@H]2O[C@H](C)[C@@H](O)[C@H](N(C)C)[C@H]2O)[C@@H](CCN2C[C@H](C)C[C@H](C)C2)C[C@@H](C)C(=O)/C=C/C(C)=C\[C@@H]1CO[C@@H]1O[C@H](C)[C@@H](O)[C@@H](OC)[C@H]1OC	·	0.5*
CO[C@H]1C=CO[C@@]2(C)Oc3c(C)c(O)c4c(O)c(c5c(c4c3C2=O)NC2(CCN(CC(C)C)CC2)N=5)=NC(=O)C(C)=CC=C[C@H](C)[C@H](O)[C@@H](C)[C@@H](O)[C@@H](C)[C@H](OC(C)=O)[C@@H]1C	·	0.6*
CS(=O)(=O)N1CCN(C(=O)Cc2ccc(-c3ccccc3)cc2)CC1	11	117
CCCn1c(=O)n(Cc2ccc(C#N)cc2)c2ccccc21	-7	92
Cc1ccccc1Nc1nc(N)nc(CSCC(=O)NC2CCCc3ccccc32)n1 (stereo not given)	-6	96
COc1ccc(Nc2cc(C)c(C#N)c3nc4ccccc4n23)cc1	8	93
O=C(NCc1ccncc1)c1cccc(Oc2ccccc2)c1	0	105
Cc1csc(=Nc2ccc(Cl)c(Cl)c2)n1CCCN1CCCC1=O	3	65
CN(CC1CCCO1)S(=O)(=O)c1ccc(C(=O)Nc2nnc(-c3ccccc3)o2)cc1 (stereo not given)	8	-0.1*
Cc1cccc(C(=O)Sc2cccccc2=O)c1	0	-1.0*
c1ccc(-n2nnnc2OCCOc2nnnn2-c2ccccc2)cc1	16	97
CCOC(=O)c1sc(N)c(C#N)c1COC(=O)Cc1n[nH]c(=O)c2ccccc12	-243	102
CN=C1SC(CC(=O)NC)C(=O)N1C (stereo not given)	-4	113
Cc1cc(C)n(-c2nc(NC(C)C)nc(NC(C)C)n2)n1	7	-0.4*
CCC(CC)NC(=O)CCc1c(C)nc2nc(N)nn2c1C	1	89
O=C1COc2ccccc2N1CC(=O)N(CC1CCCO1)C1CCS(=O)(=O)C1 (stereo not given)	10	105
Cc1c(C(=O)NNc2ncnc3sc4c(c23)CCCC4)oc2ccccc12	5	82
CC1CC(C)CN(C(=O)c2ccc3c(c2)OCO3)C1 (stereo not given)	17	102
O=C(Nc1cc(Cl)cc(Cl)c1)C1CC1	·	79
C=CCn1c(C)nnc1SCc1cc(=O)oc2cc(NC(C)=O)ccc12	11	114
O=C1NC(=O)/C(=C\C=C\c2ccccc2)S1	7	·
O=C(O)c1cccc(NC(=O)c2cc3ccccc3oc2=O)c1	-15	·
